Assay results published in PubChem BioAssay (EPA / NIEHS).
Activity calls are given as the source filed them. Rule for the calls: active = hit-call score of the fitted dose curve at least 0.9, where 1 is the maximum; inactive = score below 0.9.

Experiments:
[1] = APR_HepG2_CellCycleArrest_24hr: Apredica 24-hour HepG2 Assay for Cell Cycle Arrest (AID 2282905); settings: imaging, actives raise or lower the signal;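 note: cell cycle arrest scored as ratio of 2N to 4N nuclear DNA content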
Procedure, shortened: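 After 24 h exposure at 0.39–200 uM in 0.5% DMSO, fixed cells received Hoechst 33342 staining. Imaging quantified per-nucleus DNA content; gain or loss fitted against DMSO controls.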

[2] = APR_HepG2_CellLoss_24hr: Apredica 24-hour HepG2 Assay for Cell Loss (AID 2282908); settings: high-content imaging;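 for AC50: fit in both directions so a hit may be cell loss or gain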
Procedure, shortened: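 Nuclei stained with Hoechst 33342 after formaldehyde fixation (3.7%) were imaged at 20x to count cells. Exposure lasted 24 hr, at ten concentrations from 0.39 to 200 uM in duplicate, with 0.5% v/v DMSO. Fit bidirectional, relative to DMSO.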

[3] = APR_HepG2_MicrotubuleCSK_24hr: Apredica 24-hour HepG2 Assay for Microtubule CSK Stabilty (AID 2282909); settings: HepG2 microtubule cytoskeleton imaging, actives raise or lower the signal
Procedure, shortened: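 Fixed HepG2 cells were stained for alpha-tubulin and imaged after 24 hr exposure to ten concentrations spanning 0.39–200 uM in 0.5% DMSO. Signal change was fitted in both directions relative to DMSO; taxol was the positive control.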

[4] = APR_HepG2_MitoticArrest_24hr: Apredica 24-hour HepG2 Assay for Mitotic Arrest (AID 2282910); settings: high-content imaging, actives raise or lower the signal
Procedure, shortened: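 HepG2, 24 hr dosing, 0.39–200 uM, 0.5% DMSO final. Formaldehyde-fixed, Triton-permeabilised, anti-phospho-histone H3 plus Hoechst. ArrayScan imaging at 20x; bidirectional fit vs DMSO baseline.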

[5] = APR_HepG2_MitoMembPot_24hr: Apredica 24-hour HepG2 Assay for Mitochondrial Membrane Potential (AID 2282911); settings: imaging, actives raise or lower the signal
Procedure, shortened: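 Human hepatoma HepG2 cultures received ten compound concentrations up to 200 uM for 24 hr. Membrane-potential dye signal, captured by automated fluorescence microscopy, was scored for gain or loss against DMSO controls.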

[6] = APR_HepG2_MitoMass_24hr: Apredica 24-hour HepG2 Assay for Mitochondrial Mass (AID 2282912); settings: high-content imaging, actives raise or lower the signal
Procedure, shortened: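 Endpoint is MitoTracker Red CMXRos (250 nM, 30 min, pre-fixation) intensity from 20x high-content imaging, nuclei located by Hoechst. Human HepG2 cells received ten concentrations from 0.39 to 200 uM in 0.5% DMSO for 24 hr, duplicate wells. Bidirectional fit relative to DMSO.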

[7] = APR_HepG2_p53Act_24hr: Apredica 24-hour HepG2 Assay for p53 Activation (AID 2282913); settings: high-content imaging, actives raise or lower the signal;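 note: p53 protein immunofluorescence averaged per cell in HepG2 with Hoechst nuclei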
Procedure, shortened: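 Automated fluorescence imaging quantifies p53 immunostaining in HepG2 cells after a 24 hr exposure (0.39–200 uM, duplicate, 0.5% DMSO). Nuclei are located by Hoechst 33342 staining.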

[8] = APR_HepG2_CellCycleArrest_72hr: Apredica 72-hour HepG2 Assay for Cell Cycle Arrest (AID 2282914); settings: high-content imaging, actives raise or lower the signal
Procedure, shortened: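 Cell cycle arrest in HepG2 was scored from nuclear DNA content after 72 hr compound treatment (0.39–200 uM). Activity, either gain or loss, was fitted against the DMSO baseline.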

[9] = APR_HepG2_CellLoss_72hr: Apredica 72-hour HepG2 Assay for Cell Loss (AID 2282915); settings: high-content imaging
Procedure, shortened: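 HepG2 cells exposed 72 h to compound at 0.39–200 uM (10 concentrations, duplicate) in 0.5% DMSO. Fixed with 3.7% formaldehyde and Hoechst 33342-stained. Imaged at 20x; nuclear count gives cell number, fitted bidirectionally versus DMSO.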

[10] = APR_HepG2_P-H2AX_72hr: Apredica 72-hour HepG2 Assay for H2AX Phosphorylation (AID 2282916); settings: imaging, actives raise or lower the signal;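 note: phospho-histone H2A.x immunostain intensity per cell marking DNA damage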
Procedure, shortened: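 Phospho-histone H2A.x immunofluorescence, multiplexed with Hoechst and c-Jun, quantified by high-content imaging. Compounds applied to HepG2 for 72 h across ten concentrations (0.39–200 uM, 0.5% DMSO), in duplicate; DMSO baseline.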

[11] = APR_HepG2_MitoMembPot_72hr: Apredica 72-hour HepG2 Assay for Mitochondrial Membrane Potential (AID 2282917); settings: imaging, actives raise or lower the signal
Procedure, shortened: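 HepG2 cells dosed 72 hr with compound at 0.39–200 uM in duplicate, 0.5% v/v DMSO final. Mitochondria stained with 250 nM MitoTracker Red CMXRos for 30 min before formaldehyde fixation, imaged by high-content fluorescence; bidirectional fit versus DMSO.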

[12] = APR_HepG2_MitoticArrest_72hr: Apredica 72-hour HepG2 Assay for Mitotic Arrest (AID 2282918); settings: high-content imaging, actives raise or lower the signal
Procedure, shortened: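 Mitotic arrest in HepG2 is scored from phospho-histone H3 staining after 72 hr dosing across 0.39–200 uM, with DMSO at 0.5% v/v. Nuclei are identified by Hoechst 33342 and fluorescence intensity is quantified per cell.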

[13] = APR_HepG2_MicrotubuleCSK_72hr: Apredica 72-hour HepG2 Assay for Microtubule CSK Stabilty (AID 2282919); settings: HepG2 microtubule cytoskeleton, high-content imaging, actives raise or lower the signal
Procedure, shortened: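 HepG2, 72 hr cmpd exposure, 0.39–200 uM (10 pts, duplicate), 0.5% DMSO. 3.7% formaldehyde fix, 0.5% Triton perm, anti-alpha-tubulin/Cy5 plus Hoechst. HCS fluorescence intensity; bidirectional fit vs DMSO baseline; taxol as positive control.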

[14] = APR_HepG2_P-H2AX_24hr: Apredica 24-hour HepG2 Assay for H2AX Phosphorylation (AID 2282920); settings: high-content imaging, actives raise or lower the signal
Procedure, shortened: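 Signal comes from a FITC-labeled secondary detecting phospho-histone H2A.x in fixed HepG2 cells, quantified by automated imaging at 20x. Dosing ran 24 hr across 0.39–200 uM with 0.5% v/v DMSO.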

[15] = APR_HepG2_StressKinase_24hr: Apredica 24-hour HepG2 Assay for Stress Kinase (AID 2282922); settings: HepG2 stress kinase (phospho-c-Jun) imaging, actives raise or lower the signal
Procedure, shortened: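 Read-out: phospho-c-Jun immunofluorescence (Cy3 secondary) quantified by high-content imaging at 20x, nuclei defined by Hoechst 33342. Human HepG2 liver cells dosed 24 hr, 0.39–200 uM, DMSO 0.5% v/v; gain or loss of signal fitted relative to DMSO.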

[16] = APR_HepG2_MitoMass_72hr: Apredica 72-hour HepG2 Assay for Mitochondrial Mass (AID 2282924); settings: high-content imaging, actives raise or lower the signal;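 note: MitoTracker Red CMXRos stain intensity per cell imaged as mitochondrial mass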
Procedure, shortened: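 Read-out: MitoTracker Red fluorescence intensity from automated imaging (20x, six fields per well) in human HepG2 liver cells. Dosing ran 72 hr, 0.39–200 uM, 0.5% DMSO; bidirectional curve fitting versus DMSO baseline.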

[17] = APR_HepG2_NuclearSize_72hr: Apredica 72-hour HepG2 Assay for Nuclear Size (AID 2282925); settings: high-content imaging, actives raise or lower the signal
Procedure, shortened: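 Read-out: nuclear diameter from Hoechst 33342 images (ArrayScan, 20x, six fields/well), via cell-cycle image analysis. HepG2 were dosed 0.39–200 uM for 72 hr in 0.5% DMSO. Bidirectional fit relative to DMSO.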

[18] = APR_HepG2_StressKinase_72hr: Apredica 72-hour HepG2 Assay for Stress Kinase (AID 2282921); settings: HepG2 stress kinase (phospho-c-Jun) imaging, actives raise or lower the signal
Procedure, shortened: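 Stress kinase signal is phospho-c-Jun immunofluorescence (1:500 primary, Cy3 secondary) in fixed, permeabilized human HepG2 cells imaged at 20x. Exposure lasted 72 hr over ten concentrations from 0.39 to 200 uM, 0.5% DMSO, in duplicate. Bidirectional fit versus DMSO.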

[19] = APR_HepG2_p53Act_72hr: Apredica 72-hour HepG2 Assay for p53 Activation (AID 2282923); settings: high-content imaging, actives raise or lower the signal;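 note: average cellular p53 protein immunofluorescence intensity in HepG2 cells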
Procedure, shortened: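 After 72 h with compound (ten points, 0.39 to 200 uM, final DMSO 0.5% v/v), fixed HepG2 cells were labelled with sheep anti-p53 and Hoechst 33342 and imaged; gain or loss versus DMSO scored.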

Measured: AC50

OCCCBr
inactive: [1] | [2] | [3] | [4] | [5] | [6] | [7] | [8] | [9] | [10] | [11] | [12] | [13] | [14] | [15] | [16] | [17]

CC(O)CCO (centres undefined)
inactive: [1] | [2] | [3] | [4] | [5] | [6] | [7] | [8] | [9] | [10] | [11] | [12] | [13] | [14] | [18] | [15] | [17]

COP(=S)(OC)SCN1C(=O)c2ccccc2C1=O
inactive: [1] | [2] | [3] | [4] | [5] | [6] | [7] | [8] | [9] | [10] | [11] | [12] | [13] | [14] | [18] | [15] | [16] | [17]

CN(C)c1ccc(C(=O)c2ccc(N(C)C)cc2)cc1
active: [1] 4.79 µM | [2] 1.64 µM | [3] 0.403 µM | [4] 0.538 µM | [7] 0.317 µM | [8] 0.639 µM | [9] 1.75 µM | [10] 15.4 µM | [12] 16.5 µM | [14] 26.7 µM | [15] 14 µM | [17] 1.91 µM
inactive: [5] | [6] | [11] | [13]

Clc1ccc(C(c2ccc(Cl)cc2)C(Cl)Cl)cc1
inactive: [11] | [15] | [17]
active: [1] 100 µM | [2] 93.7 µM | [3] 156 µM | [4] 89.6 µM | [5] 63.9 µM | [6] 89.1 µM | [7] 107 µM | [8] 90.9 µM | [9] 93.8 µM | [10] 104 µM | [12] 68.3 µM | [13] 156 µM | [14] 108 µM | [18] 114 µM

N#CC(Br)(Br)C(N)=O
inactive: [1] | [2] | [3] | [4] | [5] | [6] | [7] | [8] | [9] | [10] | [11] | [12] | [13] | [14] | [18] | [15] | [17]

COc1cc(C=O)cc2c1[C@H](COC(N)=O)[C@]1(OC(C)=O)ON2C[C@H]2[C@@H]1N2C(C)=O
active: [5] 0.474 µM
inactive: [1] | [2] | [3] | [4] | [6] | [7] | [8] | [9] | [10] | [11] | [12] | [13] | [14] | [15] | [19] | [16] | [17]

COC(=O)Nc1nc2ccccc2[nH]1
active: [1] 15.4 µM | [2] 7.04 µM | [4] 3.45 µM | [7] 3.13 µM | [8] 13.4 µM | [9] 5.59 µM | [10] 5.9 µM | [14] 5.54 µM | [18] 6.75 µM | [15] 36.3 µM | [16] 5.43 µM | [17] 9.08 µM
inactive: [3] | [5] | [6] | [11] | [12] | [13]

CC(C)(OOC(C)(C)c1ccccc1)c1ccccc1
active: [1] 36.4 µM | [2] 69.6 µM | [3] 77.2 µM | [4] 29.9 µM | [6] 19.6 µM | [9] 44.4 µM | [12] 41.9 µM
inactive: [5] | [7] | [8] | [10] | [11] | [13] | [14] | [15] | [19] | [17]

CC(C)(C)C(O)(CCc1ccc(Cl)cc1)Cn1cncn1 (centres undefined)
active: [2] 104 µM | [3] 115 µM | [4] 107 µM | [6] 124 µM | [7] 110 µM | [8] 102 µM | [9] 116 µM | [10] 111 µM | [12] 99.6 µM | [13] 107 µM | [14] 113 µM | [15] 108 µM | [19] 121 µM
inactive: [1] | [5] | [11] | [17]

COC(=O)c1ccccc1N
inactive: [1] | [2] | [3] | [4] | [5] | [6] | [7] | [8] | [9] | [10] | [11] | [12] | [13] | [14] | [15] | [19] | [16] | [17]

O=[N+]([O-])C(Br)(CO)CO
active: [1] 116 µM | [2] 25.6 µM | [5] 84.6 µM | [9] 35.5 µM | [17] 163 µM
inactive: [3] | [4] | [6] | [8] | [10] | [11] | [12] | [13] | [14] | [15] | [16]

[Cl-].[Cl-].[Hg+2]
inactive: [1] | [8] | [10] | [11] | [18] | [16] | [17]
active: [2] 31.3 µM | [3] 28.9 µM | [4] 23.7 µM | [5] 74.4 µM | [6] 28 µM | [7] 15.7 µM | [9] 20.3 µM | [12] 17.6 µM | [13] 13.2 µM | [14] 21.5 µM | [15] 19.8 µM

C[C@]12C=CC3=C4CCC(=O)C=C4CC[C@H]3[C@@H]1CC[C@@H]2O
inactive: [1] | [3] | [5] | [6] | [8] | [10] | [11] | [13] | [14] | [15] | [17]
active: [2] 26.1 µM | [4] 32.7 µM | [9] 21.7 µM | [12] 20.8 µM
